Sampled rows, rich in hits. Any-hit rate of the full collection: about 2.4%.
D2 PAM-1: D2 dopamine receptor (human) potentiation | AID 485347 | potentiation, % at 10 µM | HEK293 T-REx D2, calcium flux, EC20 dopamine potentiation | actives 0.34% (n = 340,000) | P14416;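 active = potentiation over 3 SD above the plate norm, cut at about 30% in these data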
Target sequence (P14416 whole entry, looked up): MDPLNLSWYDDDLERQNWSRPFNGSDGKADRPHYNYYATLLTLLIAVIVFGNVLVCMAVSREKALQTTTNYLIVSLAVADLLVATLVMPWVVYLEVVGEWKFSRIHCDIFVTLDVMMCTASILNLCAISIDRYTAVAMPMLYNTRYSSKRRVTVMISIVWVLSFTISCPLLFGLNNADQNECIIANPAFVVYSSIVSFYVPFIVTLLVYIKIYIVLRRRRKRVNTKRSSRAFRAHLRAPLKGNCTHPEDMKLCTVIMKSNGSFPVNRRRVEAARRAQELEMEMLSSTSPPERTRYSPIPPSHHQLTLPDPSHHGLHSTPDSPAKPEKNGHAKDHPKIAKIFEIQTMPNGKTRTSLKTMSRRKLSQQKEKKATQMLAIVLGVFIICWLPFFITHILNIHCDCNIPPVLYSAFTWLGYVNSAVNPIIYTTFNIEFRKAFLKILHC
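Cells plated with tetracycline inducer and held overnight at 30 C; calcium dye loaded 30–90 min at room temperature; baseline taken, compound added and read 180 s; EC20 dopamine then added and read 180 s.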
D2 antagonist: antagonists of human D2 dopamine receptor; HEK293 TREx D2 cells, calcium flux, dopamine EC80; inhibition, % at 10 µM; actives 2% (n = 340,000); AID 485344; in the data active = inhibition above about 30%; inactive = below that, where a call was filed
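HEK293 T-REx D2 cells, tet-induced, calcium dye no-wash. Cpd pintool add, 180 s kinetic, then EC80 DA, 180 s kinetic. Ca flux read.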
D2 PAM-2: potentiates the human D2 dopamine receptor allosterically; P14416; DiscoveRx D2 beta-arrestin cells, luminescence, 90 min; 100% = 57 uM dopamine signal; potentiation, % (concentration not given with the values); actives 0.23% (n = 360,000); AID 624464; in the data active = potentiation above about 50%; inconclusive = mostly about 30% to 49%
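PathHunter beta-arrestin assay in DiscoveRx D2 cells. Compounds were added with an EC20 of dopamine (50 nM final) for 90 min at 37 deg C. Luminescence was read 1 h after detection reagent, with 57 uM dopamine as the EC100 control.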
D2 ag-1: activates the human D2 dopamine receptor. actives 0.53% (n = 340,000). activation, % at 2 µM. P14416. HEK293 T-REx D2 cells, calcium flux agonist mode;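 active = activation over 3 SD above normal in the single-dose calcium agonist read, cut at about 30% in these data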
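HEK293 Trex D2 cells, tetracycline-induced, o/n 30 C 5% CO2; no-wash Ca dye, RT 30–90 min; 10-cycle baseline, 23 nl cpd added, kinetic Ca read 180 s; agonist hits = positive Ca response.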
D2 ag-2: activates the human D2 dopamine receptor. P14416. actives 0.084% (n = 360,000). activation, % (test concentration not listed). AID 624465. DiscoveRx PathHunter D2 beta-arrestin, luminescence, 90 min; 100% = 57 uM dopamine signal; in the data active = activation above about 40%; inconclusive = between about 15% and that limit
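DiscoveRx PathHunter D2 beta-arrestin cells (2,100/well) attached overnight, then compound-stimulated 90 min at 37 C in HBSS/10 mM HEPES/0.1% Tween-20 buffer; beta-galactosidase complementation read by luminescence after 1 h at ambient temperature. Dopamine 57 uM final (EC100) as control.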
A number is an active result; i = inactive; ? = inconclusive; nt = no result given.

SMILES	D2 PAM-1	D2 antagonist	D2 PAM-2	D2 ag-1	D2 ag-2
COc1ccc2nc(N(CCN(C)C)C(=O)/C=C/c3cccs3)sc2c1	i	i	i	i	i
COC(=O)Nc1nnc(/C=C/c2ccc(OC)cc2)s1	i	30.7	i	i	i
CCc1ccc(NC(=O)c2cc(CN3CCOCC3)on2)cc1	i	nt	nt	i	nt
O=C(O)c1nc(-c2ccccc2)n(-c2ccccc2)n1	i	i	i	i	i
S=C(NCc1ccco1)NCC(c1ccco1)N1CCCCC1 (stereo unspecified)	i	i	i	i	i
Cc1cc(C)n(-c2ccc(C(=O)N3CC(C)OC(C)C3)cc2)n1 (stereo unspecified)	i	34.4	i	i	i
O=C(COC(=O)CC1CC2CCC1C2)Nc1cc([N+](=O)[O-])ccc1F (stereo unspecified)	32	i	i	i	i
CC(C)(CO)NS(=O)(=O)c1ccc2c(c1)C(=O)c1cc(S(=O)(=O)NC(C)(C)CO)ccc1-2	i	i	i	i	i
CCOC(=O)C1CCN(S(=O)(=O)c2cnc[nH]2)CC1	i	34.9	i	i	i
Cc1ccnn1CC(=O)N/N=C/c1c[nH]c2ccccc12	i	i	i	i	i
Cc1ccc(NC(=O)c2cccc(N3C(=O)C4C5C=CC(C5)C4C3=O)c2)cc1C (stereo unspecified)	i	i	i	i	i
Cc1cc(C)n(C(=O)c2ccc(NC(=O)CC(C)C)cc2)n1	i	33	i	i	i
Cc1cc(C)cc(N(C)S(=O)(=O)c2nnc(NC(=O)COc3ccc(Cl)cc3)s2)c1	i	nt	nt	i	nt
CCC(=O)N/N=C/c1ccc(OS(=O)(=O)c2ccccc2)cc1	i	i	i	i	i
Oc1c(CN2CCN(c3ccccc3)CC2)cc(Br)c2cccnc12	i	59.3	i	i	i
CC(C)C(NC(=O)c1ccccc1)C(=O)NCC(c1ccccc1)N(C)C (stereo unspecified)	nt	nt	i	nt	i
Clc1ccccc1OCCCCN1CCCCC1	i	77	i	i	i
OC[C@@H]1CN(Cc2ccc(-c3ccccc3)cc2)C[C@H](n2cnc3c(NC4CC4)ncnc32)O1	nt	nt	i	nt	i
c1ccc(CNc2ccccn2)cc1	i	i	i	i	i
Cc1ccc(S(=O)(=O)Nc2ccc(NC(=O)c3c(F)c(F)c(F)c(F)c3F)cc2)cc1	i	i	i	i	i
COc1ccc(NC(=O)CN2CCN(c3ccccc3F)CC2)c(OC)c1	i	nt	nt	nt	nt
O=C(c1ccc(S(=O)(=O)c2ccccc2Cl)c([N+](=O)[O-])c1)N1CCN(Cc2ccccc2)CC1	i	i	77.9	i	?
O=C(Cc1ccccc1)N1CCN(c2ncccn2)CC1	i	i	i	i	i
Cc1cc(NC(=O)C(C)Sc2nc(-c3cccs3)nc3ccccc23)no1 (stereo unspecified)	32.2	i	i	i	i
Cc1ccc(OCCSc2ncccn2)c(C)c1	i	37	i	i	i
SMILES	D2 PAM-1	D2 antagonist	D2 PAM-2	D2 ag-1	D2 ag-2
Cc1ccc(C(=O)N/N=C\c2cc3c(cc2Br)OCO3)s1	i	65.8	i	i	i
Cc1ccc(NC(=O)CN(C)C(=O)Cn2c(=O)oc3ccccc32)cc1	i	i	i	i	i
COc1ccc(N=Nc2nc3ccc(Br)cc3n2C)cc1	33	i	i	i	i
c1ccc(-c2ccccc2OCCCN2CCCCCC2)cc1	i	56	i	i	i
COc1ccc(CCNC(=O)c2cccc(S(=O)(=O)N3CCCC3)c2)cc1OC	i	i	i	i	i
Cc1ccc(-n2nnnc2CN2CCCCC2)cc1	i	37.8	i	i	i
CCN1CCN(c2nc(Nc3ccccc3F)nc(N)c2[N+](=O)[O-])CC1	i	77.8	i	i	i
COc1ccc(N2CCN(CC(=O)N3N=CCC3c3ccccc3)CC2)cc1 (stereo unspecified)	i	i	i	i	i
COc1cccc(C(=O)O/N=C(\N)c2ccc([N+](=O)[O-])cc2)c1	i	i	136.5	i	?
COc1cc(N=c2ssnc2Cl)cc(OC)c1	34.8	i	i	i	i
COc1ccc2c(C#N)c3ccccn3c2c1	i	i	70.2	i	i
Cc1ccc(-c2cc(C(F)F)nc(NCc3cccnc3)n2)cc1	42	i	i	i	i
CCN(CC)S(=O)(=O)c1ccc2c(c1)N(CC(=O)N1CCN(c3cccc(OC)c3)CC1)C(=O)CO2	i	nt	nt	i	nt
O=C(CCC(=O)c1ccc(F)cc1)Nc1cc(Cl)cc(Cl)c1	i	39.1	i	i	i
CCOCc1cc(=O)[nH]c(SC)n1	i	30	i	i	i
O=C(CN1C(=O)NC(Cc2c[nH]c3ccccc23)C1=O)Nc1cccc(S(=O)(=O)N2CCCCCC2)c1 (stereo unspecified)	i	i	51.9	i	i
CCOC(=O)c1[nH]cnc1C(=O)N1CCN(C(=O)OC(C)(C)C)CC1	i	31.5	i	i	i
Cn1c(=O)c2c(nc(OCc3cccnc3)n2Cc2c(F)cccc2Cl)n(C)c1=O	nt	43.3	i	i	i
OCC1(Cc2ccccc2)CCN(Cc2cnn(-c3ccccc3F)c2)CC1	i	31.2	i	i	i
N#CCC(=O)Nc1ccc(C(=O)OCC(=O)C23CC4CC(CC(C4)C2)C3)cc1	i	i	i	i	i
CCOc1ccc(NS(=O)(=O)c2cc(C(=O)N3CCN(c4ccccc4O)CC3)ccc2Cl)cc1	i	i	i	i	i
CCOC(=O)c1c(NC(=O)Nc2cccc(Cl)c2)sc(C)c1C	i	i	i	i	i
Cc1ccc(NC(=O)C(C)Sc2nc(-c3ccccc3)cc(=O)[nH]2)cc1 (stereo unspecified)	i	36	i	i	i
COc1ccc(-n2c(/C=C/c3cccc(C(F)(F)F)c3)nc3ccccc3c2=O)cc1Cl	i	nt	nt	i	nt
COc1cccc(/C=C/C(=O)OCC(=O)Nc2cc(C(F)(F)F)ccc2Cl)c1	i	34	i	i	i
SMILES	D2 PAM-1	D2 antagonist	D2 PAM-2	D2 ag-1	D2 ag-2
CCOC(=O)c1c(Nc2ccccc2N)cc(C)nc1C	i	i	i	i	i
CC(=O)Nc1ccc(S(=O)(=O)N2CCN(Cc3ccccn3)CC2)cc1	i	i	i	i	i
Cc1ccc(Cl)cc1N1CCN(C(=O)c2cc(S(=O)(=O)N3CCCCC3)cn2C)CC1	i	nt	nt	i	nt
CN1CCN(c2cc(-c3ccccc3)nc3cc(-c4ccc(F)cc4)nn23)CC1	i	54.3	i	i	i
COc1cc(NC(=S)N2CCN(c3ccccn3)CC2)c(OC)cc1Cl	i	i	i	34	i
Cc1ccc(C(=O)N2CCCC(CCC(=O)N3CCN(c4ccccn4)CC3)C2)cn1 (stereo unspecified)	i	i	75	i	i
O=C(C1CCN(c2ncnc3c2nc2n3CCCCC2)CC1)N1CCCCC1	i	i	i	35	i
COc1ccc2c(c1)-c1ccccc1S(=O)(=O)N2C	i	34	i	i	i
